Assay outcomes from PubChem BioAssay.
Only some compounds are listed: those with a hit (about 6.7% of all), similar ones and a draw of the others.
GDH-TPI counter – counter-screen for M. tuberculosis FBA inhibitors: GDH-TPI coupled enzymes; GDH-TPI coupled enzyme counterscreen, NADH absorbance; inhibition, % at 4.8 µM; 1.2% of 360,000 active; in the data active means inhibition above about 30%;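 further: 0% = DMSO wells and 100% = wells lacking the enzyme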
Autofluor counter – flagged as autofluorescent in microsphere protease counterscreen | compound autofluorescence counterscreen, microsphere flow cytometry; active compounds read high | fluorescence intensity (test concentration not listed) | 3.1% of 360,000 active | AID 624483; in the data active means fluorescence intensity above about 16000; inconclusive means no clear call, values can overlap the other calls
BoNT-F LC inh – BoNT F light chain protease inhibition; Multiplex microsphere protease cleavage assay, flow cytometry; AID 588497; inhibition, % at 10 µM; 0.22% of 360,000 active; in the data active means inhibition above about 35%, passing the limit was not always enough; inconclusive means no clear call, values can overlap the other calls; further: plate controls were buffer without enzyme for full effect and enzyme alone for no effect
Anthrax LF inh2 – anthrax lethal factor protease inhibition. 0.12% of 360,000 active. inhibition, % at 10 µM. multiplex microsphere protease cleavage assay, LF. P15917; further: plate controls were buffer without enzyme for full effect and enzyme alone for no effect
Target sequence (P15917 whole entry, looked up): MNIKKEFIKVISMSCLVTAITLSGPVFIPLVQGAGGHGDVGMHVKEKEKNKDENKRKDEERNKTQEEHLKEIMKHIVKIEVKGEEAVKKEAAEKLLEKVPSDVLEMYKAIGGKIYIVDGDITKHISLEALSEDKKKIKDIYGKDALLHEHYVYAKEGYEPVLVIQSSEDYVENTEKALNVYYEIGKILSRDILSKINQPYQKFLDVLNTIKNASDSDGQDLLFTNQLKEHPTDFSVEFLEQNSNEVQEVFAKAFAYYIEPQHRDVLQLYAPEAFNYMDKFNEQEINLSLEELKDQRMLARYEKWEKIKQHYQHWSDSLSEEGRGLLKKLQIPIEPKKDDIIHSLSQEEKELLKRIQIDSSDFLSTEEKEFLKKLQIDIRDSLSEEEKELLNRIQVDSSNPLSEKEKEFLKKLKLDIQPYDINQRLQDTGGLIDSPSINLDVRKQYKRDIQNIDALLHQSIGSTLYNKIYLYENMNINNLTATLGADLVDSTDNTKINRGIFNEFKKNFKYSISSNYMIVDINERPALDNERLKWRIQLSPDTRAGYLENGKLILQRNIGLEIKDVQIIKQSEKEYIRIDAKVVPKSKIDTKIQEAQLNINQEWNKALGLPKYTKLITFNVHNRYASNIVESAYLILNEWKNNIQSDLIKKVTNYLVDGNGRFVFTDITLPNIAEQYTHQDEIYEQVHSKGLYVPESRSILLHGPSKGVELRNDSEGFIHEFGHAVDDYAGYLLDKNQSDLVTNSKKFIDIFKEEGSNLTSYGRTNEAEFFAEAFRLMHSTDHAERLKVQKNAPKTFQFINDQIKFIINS
BoNT A protease – BoNT A light chain protease inhibition. multiplex microsphere protease substrate cleavage, flow cytometry. AID 588499. 0.17% of 360,000 active. inhibition, % at 10 µM; further: plate controls were buffer without enzyme for full effect and enzyme alone for no effect
Mtb FBA inh – Mtb fructose-bisphosphate aldolase inhibition; P9WQA3; purified M. tuberculosis FBA, fluorescence read-out; inhibition, % at 1 µM; 2.3% of 360,000 active; in the data active means inhibition above about 27%;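 further: 0% = vehicle and 100% = reference inhibitor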
An asterisk follows results filed as active; ? = inconclusive; + = active, no number. Unless noted, no stated cut-off is given here; in the data, active means inhibition above about 30%; inconclusive means no clear call, values can overlap the other calls; inactive means below that.

SMILES	GDH-TPI counter	Autofluor counter	BoNT-F LC inh	Anthrax LF inh2	BoNT A protease	Mtb FBA inh
CCOc1cc(CNCCc2ccc(S(N)(=O)=O)cc2)ccc1OCc1ccccc1	-1	22507*	-18	-2	-5	1
Cc1cccc(CN2CCN(CC(=O)N3CCCC3)C2=O)c1	-11	8439	6	-1	1	3
COc1ccccc1/C=N/Nc1nc(C)cc(C)n1	21	3632	?	-3	-2	-1
O=C(CC(Nc1ccccc1)C(=O)O)c1ccccc1 (stereo not drawn)	11	3527	42*	1	1	5
O=C(c1cnc2sccn2c1=O)N(Cc1ccccc1)c1ccccn1	33*	4623	-11	-7	-1	0
O=C(Cc1ccc(Cl)cc1)Nc1ccccc1C(=O)N1CCCC1	1	4437	-4	1	0	0
CC(NC(=O)COC(=O)c1ccc2c(=O)n3c(nc2c1)CCCCC3)c1ccc(F)cc1 (stereo not drawn)	6	3971	2	-6	0	-1
COc1ccc(CN(C(=O)c2snc(C(N)=O)c2N)C(C(=O)NC(C)(C)C)c2ccco2)cc1 (stereo not drawn)	8	21460*	-4	0	-3	6
CCOc1ccc(C2c3cc(OC)c(OC)cc3CC(=O)N2c2ccccc2)cc1 (stereo not drawn)	-3	20080*	7	-1	5	3
COc1cccc(CNc2nc3cc(-c4cccc(Cl)c4)sc3c(=O)n2C)c1OC	5	2868	-5	4	1	0
CCOC(=O)C1(C)CCN1C(=O)c1cccc(OC(F)(F)F)c1 (stereo not drawn)	4	4142	5	-3	1	-4
CC(=O)NC(Cc1cc(C)ccc1C)C(=O)N1CCN(C(=O)c2ccc(Br)cc2)CC1 (stereo not drawn)	0	2462	1	-2	0	-3
O=C(N/N=C/c1ccc(O)c(O)c1O)/C(=C/c1ccc([N+](=O)[O-])cc1)NC(=O)c1ccccc1	37*	?	-40	-13	0	-10
COc1cc(-c2noc(C)c2C#CC2(N)CCCCC2)cc(OC)c1OC	0	3072	-6	-14	0	2
Cc1oc2ccc(OCc3ccc(F)cc3Cl)cc2c1C(=O)O	5	3938	-1	-1	0	1
O=S(=O)(N/N=C\C=C\c1ccccc1)c1ccccc1	31*	5765	6	0	0	-5
Cc1csc(NC(=O)C(Cl)c2ccccc2)n1 (stereo not drawn) (tested in a mixture with another compound)	8	3718	?	-13	-2	1
Cc1cc(Cl)c(S(=O)(=O)N2CCN(c3ccc(F)cc3)CC2)cc1OCC(=O)NC1CCCCC1	20	16526*	-3	-4	-1	-4
COc1ccc(C2C(Oc3ccccc3)C(=O)N2c2cc(C)ccc2C)cc1OC (stereo not drawn)	-3	20605*	-3	-11	-1	2
CCN(CC)C(=O)CN1C(=O)C2(NC(=O)c3ccccc3N2)c2ccccc21 (stereo not drawn)	7	6249	0	-2	1	13
COCCn1cc(C(=S)N2CCOCC2)c2ccccc21	1	22910*	0	-4	0	-1
O=C(C1CC1)N1CCN(c2ccc([N+](=O)[O-])cc2-n2cccc2)CC1	7	5770	1	0	0	-1
COc1ccccc1NC(=O)CC1C(=O)NCCN1C(=O)Nc1ccccc1 (stereo not drawn)	5	21334*	5	3	3	0
COc1ccc(CNC(=O)C2CC(c3cccc(OC)c3)=NO2)cc1 (stereo not drawn)	-2	19613*	9	-9	9	2
O=S(=O)(Nc1cnc2ccccc2c1)N1CCCCCC1	6	4054	?	-4	0	1
O=C(CSc1nnc(-c2cnccn2)n1Cc1ccco1)c1ccccc1	2	17135*	-6	-4	-2	-2
Cc1cccc(-n2c(=O)c(C#N)cc3c(=O)n4ccccc4nc32)c1	5	20190*	1	0	?	+
COc1ccc(S(=O)(=O)NCCOc2ccccc2)cc1OC	2	22108*	4	0	1	4
Cc1nn(Cc2ccc(Cl)cc2Cl)c(C)c1NC(=O)Cn1nc([N+](=O)[O-])c(Cl)c1C	1	3013	-4	-2	0	1
CCOc1ccc2nc3ccc4[nH]onc4c3c2c1	11	5438	50*	12	?	10
